Values joined by “and” are separate entries in the source; they are usually repeats but may differ in a detail not shown here. Identical values can stand only once. The source holds several records for some structures; these can differ, active in one and inactive in another. Active and inactive are the calls of the source. How the source made its calls: active means hit-call score of the fitted dose curve at least 0.9, where 1 is the maximum; inactive means score below 0.9.

As a reminder, the AC50 is the concentration giving half of the maximal activity seen.

The experiment can be described thus: ATG_CMV_CIS: Attagene CIS-FACTORIAL HepG2 Assay for human CMV (Internal Marker) (AID 2282928).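 Further: endpoint acts as a background internal control marker rather than a target.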 The following applies: HepG2 CMV promoter reporter, transcription factor profiling; actives raise or lower the signal. How it is done:
ATG_CIS is a cell-based, multiplexed-readout assay that uses HepG2, a human liver cell line, with measurements taken at 24 hours after chemical dosing in a 24-well plate.ATG_CMV_CIS is one of 52 assay component(s) measured or calculated from the ATG_CIS assay. It is designed to make measurements of mRNA induction, a form of inducible reporter, as detected with fluorescence intensity signals by Reverse transcription polymerase chain reaction (RT-PCR) and Capillary electrophoresis technology.Data from the assay component ATG_CMV_CIS was analyzed into 1 assay endpoint. This assay endpoint, ATG_CMV_CIS, was analyzed with bidirectional fitting relative to DMSO as the negative control and baseline of activity. Using a type of inducible reporter, measures of mRNA for gain or loss-of-signal activity can be used to understand the background control at the transcription factor-level as they relate to the gene . Furthermore, this assay endpoint can be referred to as a secondary readout, because this assay has produced multiple assay endpoints where this one serves a background control function. To generalize the intended target to other relatable targets, this assay endpoint is annotated to the background measurement intended target family, where the subfamily is internal marker.
Human liver HepG2 cells are transiently transfected with multiple reporter transcription units (MRTUs) in 6-well plates using FuGene 6 reagent (Roche; 3 ml FuGene/1 mg DNA). The MRTU constructs are regulated by a cis-regulating element (promoter). […] A major difference between the CIS and TRANS system is that in CIS activities of endogenous TFs are measured, whereas the TRANS assay evaluates changes in activities of exogenous, chimeric NR-Gal4 proteins. […] At the end of 24 hour incubation, total RNA was isolated using TriZol reagent (Invitrogen). The isolated RNA is then reverse-transcribed using oligo(dT) primer and Mo-MLV reverse transcriptase (Invitrogen) with DNAse I (Ambion) treatment for 30 min. The one-tenth of the produced cDNA was amplified by PCR using Taq DNA polymerase (Invitrogen) and two reporter sequence-specific primers. The PCR products were fluorescently labeled by primer extension with 6-arboxyfluorescein (6-FAM) 5'-labeled reporter sequence-specific primer (2 min at 95 C, 20 s at 68 C and 10 min at 72 C) and these products were digested with 5U of HpaI (New England Biolabs) for 2h at 37 C. The fragments were purified using Qiaquick PCR columns (Qiagen), analyzed on an ABI 3130xL genetic analyzer (Applied Biosystems) with peak positions identified by using a set of X-rhodamine (ROX)-labeled MapMarker1000 molecular weight standards (BioVentures). The raw capillary electrophoresis data was processed using Attagraph software (Attagene).
On to `COC[C@H](C)N(C(=O)CCl)c1c(C)csc1C`, for which the compound was classed as inactive.
The same measure, in the same setting: the entry for `C=CC(=O)OCCCCCC(C)C` is “inactive”; for `ClCc1ccccn1` it is “inactive”; for `COC(=O)Cc1ccccc1` it is “inactive”.
As to `ClC1(Cl)C2(Cl)C3(Cl)C4(Cl)C(Cl)(Cl)C5(Cl)C3(Cl)C1(Cl)C5(Cl)C24Cl` (stereo not given), the call was inactive.
As to `CCNc1nc(NC(C)(C)C)nc(SC)n1`, the AC50 is 65.6 µM (active).
As for `CC(C#N)CCC#N` (stereo not given), the compound was classed as inactive.
On the same count and under the same terms, the entry for `NC(=S)Nc1ccccc1` is “inactive”.
The same measure, in the same setting: the entry for `CC12CC1(C)C(=O)N(c1cc(Cl)cc(Cl)c1)C2=O` (stereo not given) is “inactive”.
For the compound `C[C@H]1CCCC(=O)CCC/C=C/c2cc(O)cc(O)c2C(=O)O1`, the concentration at half-maximal activity (AC50) is 31.1 µM (active).
On the same count and under the same terms, the figure for `C[C@]12CC[C@H](O)CC1=CC[C@@H]1[C@@H]2CC[C@]2(C)C(=O)CC[C@@H]12` is 27.7 µM (active).
For `COc1ccc(C=O)cc1OC`, the outcome was inactive.
On the same count and under the same terms, the value for `ClC(Cl)=C(Cl)C(Cl)=C(Cl)Cl` was “inactive”.
With `CC(C)(c1ccccc1)c1ccc(O)c(C(C)(C)c2ccccc2)c1`, the half-maximal activity concentration (AC50) is 14.9 µM (active).
The same measure, in the same setting: the figure for `CCN1CCC2(CC1)COc1cc3c(cc12)N(C(=O)c1ccc(-c2ccc(-c4nnc(C)o4)cc2C)cc1)CC3` is 5.81 µM (active).
For the compound `Nc1cccc2ccccc12`, the outcome was inactive.
Still for that read-out and setting: the entry for `CCOC(=O)Nc1cccc(OC(=O)Nc2ccccc2)c1` is “inactive”; for `OCC(O)CCl` (stereo not given) it is “inactive”.
The same measure, in the same setting: the entry for `CCCCCCCCC(=O)NCc1ccc(O)c(OC)c1` is “inactive”.
As for `O=C(Nc1ccc2[nH]ccc2c1)c1cc2cc(F)ccc2n1Cc1cccc(F)c1`, the concentration at half-maximal activity (AC50) was 11 µM (active).
`COP(=O)(OC)O/C(=C\Cl)c1cc(Cl)c(Cl)cc1Cl`: the compound was classed as inactive.
Same read-out and setting: the value for `CC(C)C1CCC(Cc2ccc(Cl)cc2)C1(O)Cn1cncn1` (stereo not given) was “inactive”; that for `O=C(Cl)c1ccc(Cl)cc1` was “inactive”.
Still for that read-out and setting: the entry for `CC1(C)Cc2cccc(O)c2O1` is “inactive”; for `CC(C)c1cccc(C(C)C)c1O` it is “inactive”; for `O=C(O)C(F)(F)C(F)(F)C(F)(F)C(F)(F)C(F)(F)C(F)(F)F` it is “inactive”.
The same measure, in the same setting: the entry for `COP(=S)(OC)Oc1cc(Cl)c(Cl)cc1Cl` is “inactive”; for `CCOP(=S)(OCC)Oc1ccc(S(C)=O)cc1` (stereo not given) it is “inactive”; for `N#CCc1ccc(Cl)cc1` it is “inactive”.
Consider `CCC(C)c1cccc(C(C)CC)c1O` (stereo not given), for which the result was inactive.
On the same count and under the same terms, the value for `C=CC(=O)N(C)C` was “inactive”.
Regarding `COc1cc(-c2ccc(N)c(OC)c2)ccc1N`, the half-maximal activity concentration (AC50) is 10.5 µM (active) and 27.8 µM (active).
`COC(=O)c1sccc1S(=O)(=O)NC(=O)Nc1nc(C)nc(OC)n1`: the compound was called inactive.
In the case of `CCOP(=S)(OCC)Oc1nc(Cl)c(Cl)cc1Cl`, the concentration at half-maximal activity (AC50) is 26.1 µM (active).
Take `CCCCP(CCCC)CCCC`: the call was inactive.
Same read-out and setting: the value for `NNC(=S)NN` was “inactive”.
Same read-out and setting: the value for `O=C1C(Cl)=C(Cl)C(=O)c2ccccc21` was “inactive”.
Consider `CC(C)(C)CC(C)(C)c1ccc(O)cc1`, for which the call was inactive; the AC50 is 17.1 µM (active) and 18 µM (active).
For `C(=NC1CCCCC1)=NC1CCCCC1`, the compound was classed as inactive.
